Screens: PubChem, ICCB-Longwood Screening Facility, Harvard Medical School
Sampled rows, rich in hits. Any-hit rate of the full collection: about 0.52%.
Sa helicase inh – S. aureus DNA helicase inhibition; purified S. aureus helicase, fluorescence unwinding assay; inhibition, % (concentration not given with the values); 120,000 compounds, 0.05% hits; in the data active means inhibition above about 25%, passing the limit was not always enough;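 further: 0% = mean of negative control wells and 100% = mean of positive control wells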
Sa growth inh – S. aureus growth inhibition. S. aureus RN4220 growth, OD600, 20 h, 42 °C; stronger effect = lower value. relative growth, % (concentration not given with the values). 170,000 compounds, 0.53% hits;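 active means relative growth at most 50% at the other temperature and 20+ points below 30 °C, or under 10% at both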
Numbers without * were called inactive; x = not tested or not shown.

SMILES	Sa helicase inh	Sa growth inh
O=c1cc(-c2ccc(Cl)cc2)oc2ccccc12	x	111
COc1ccc(C2NN(CN3CCOCC3)C(=S)N2Cc2ccccc2)cc1 (centres undefined)	7	92
NCc1cn(-c2ccccc2)nc1-c1ccccc1	2	86
Cc1ccc(SCC(=O)N2CCCCC2)cc1	10	x
Cc1ccccc1NS(=O)(=O)C(F)(F)F	-16	93
COc1ccc(-c2nnc(NC(=O)c3ccc(S(=O)(=O)N4CCCc5ccccc54)cc3)o2)cc1	5	92
O=C1C(Nc2ccccc2)=C(n2nnc3ccccc32)C(=O)c2ccccc21	13	86
CC(NC(=O)Nc1cccc(C(F)(F)F)c1)c1nc2ccccc2[nH]1 (centres undefined)	-6	0.5*
CCOC(=O)C1=C(N)OC2=C(C(=O)CC(C)(C)C2)C1c1ccccc1 (centres undefined)	0	137
CC(C)(C)OC(=O)N1CCC(c2nc3c(nnn3Cc3ccccc3Cl)c(=O)[nH]2)CC1	0	0.3*
CC(C)CS(=O)(=O)c1oc(-c2cccs2)nc1S(=O)(=O)c1ccccc1	22	23*
C=C(C)C1Cc2cc(/C=C/C(=O)O)c(O)cc2O1 (centres undefined)	9	0.5*
COc1ccc(OCC(O)Cn2c(=N)n(CCN3CCCCC3)c3ccccc32)cc1 (centres undefined)	x	118
COC(CNC(=O)CN1C(=O)/C(=C\c2ccc(Cl)cc2)Oc2ccc(C(C)(C)C)cc21)OC	-6	101
O=C(CC(=O)c1c(F)cccc1F)c1ccccc1O	x	123
CCC(C)(C)NC(=O)C(NS(=O)(=O)c1cccs1)c1ccccc1 (centres undefined)	x	102
O=C(Cn1cncn1)Nc1c(Cl)cc(Cl)cc1Cl	-4	107
CC(=O)N(CCC(c1ccc(C)cc1)c1ccco1)Cc1ccccc1 (centres undefined)	7	89
CC1CCN(Cn2nc(-c3ccc4c(c3)OCO4)oc2=S)CC1	-7	42*
COc1ccc(-c2c(C)nn3c(NCCC4=CCCCC4)cc(C)nc23)cc1OC	13	108
CN(C)c1cc(NC(=O)Nc2ccccc2)c2ccccc2n1	31	0.0*
O=S(c1c(F)c(F)c(F)c(F)c1F)c1c(F)c(F)c(F)c(F)c1F	21	0.7*
COC(=O)c1oc2ccc(OC)cc2c1NC(=O)CCCN1C(=O)c2ccccc2C1=O	2	80
O=C(Nc1ccc(Cl)cc1)Oc1ccccc1N1CCSCC1	x	117
Cn1c(SCC(=O)c2ccccc2)nc2ccccc2c1=O	9	116
SMILES	Sa helicase inh	Sa growth inh
Cc1ccc(C(=O)CC(c2ccccc2)C(C#N)C#N)cc1 (centres undefined)	-9	48*
O=C(Nc1ccc(SC(F)(F)F)cc1)n1ccc(C(F)(F)F)n1	x	4.9*
O=C(CC(SC1CCCCC1)C(=O)O)c1ccc(Br)cc1 (centres undefined)	5	131
C=C1c2cccc(O)c2C(O)=C2C(=O)C3(O)C(O)=C(C(N)=O)C(=O)C(N(C)C)C3C(O)C12 (centres undefined)	-26	4.3*
Cc1oc2c(c1C(=O)NC1CCCCC1)C(=O)c1ccccc1C2=O	-2	8.8*
CC1(C)S[C@@H]2C(N3C(=O)[C@@H](c4ccccc4)NC3(C)C)C(=O)N2[C@H]1C(=O)O (some centres undefined)	x	-0.3*
Oc1oc(-c2ccccc2)cc1C=Nc1ccccc1	14	82
COC(=O)c1sc(NC(=O)CSc2n[nH]c(-c3cccs3)n2)c(C(=O)OC)c1C	-19	90
O=C1OC2(O)c3ccccc3C(=O)N2c2ccccc21 (centres undefined)	-21	87
CS(=O)(=O)c1ncc(Cl)c(C(=O)NCc2ccccc2)n1	-5	23
CCSC1=C(C#N)C2(CCCCC2)C(C#N)=C(N)N1	10	108
Cc1nn(CC(C)C)c(C)c1CC(=O)O	-7	111
CNCc1ccc(SC)cc1	7	89
O=C1COc2ccc(C(=O)COC(=O)COc3ccc4c(c3)CCC4)cc2N1	7	86
CCn1cnc2cc(NCc3cccc(OC)c3)ccc21	40	83
O=C1Nc2ccccc2S/C1=C/c1ccc(C(=O)NC2CCCC2)cc1	2	114
CCOC(=O)c1ccc(NC(=O)c2nc(S(=O)(=O)Cc3ccccc3)ncc2Cl)cc1	x	100
CC1c2cccc(O)c2CC2=C(O)C3(O)C(O)=C(C(N)=O)C(=O)C(N(C)C)C3C(O)C21 (centres undefined)	11	11
CCN(CC)S(=O)(=O)c1ccc(C(=O)Nc2ncn(Cc3ccccc3)n2)cc1	3	94
c1ccc(-c2ccc3ccccc3n2)nc1	-5	63
Cc1cc(Nc2ccccc2C)nc(-n2nc(C)cc2C)n1	x	-0.2*
Cc1cc(OC(=O)c2ccccc2Cl)n(CCC#N)n1	15	80
N#C/C(=C\c1ccc(Cl)cc1Cl)c1c[nH]c2ccccc12	x	71
COc1ccccc1OC(=O)Nc1ccccc1	17	107
CC(C)NC(=O)c1ncoc1-c1cccs1	8	103
SMILES	Sa helicase inh	Sa growth inh
Cc1nc2cc(-c3ccccc3)nn2c(C)c1CC(=O)N1CCCC1	15	109
COc1ccc(C(C)N(C)CCC(=O)O)cc1OC (centres undefined)	16	102
NC(=O)C1CCCN1c1c(F)c(F)c(C(=O)c2ccccc2)c(F)c1F (centres undefined)	11	94
FC(F)(F)c1cccc(Nc2nc3nonc3nc2Nc2ccc(Cl)cc2)c1	x	43
CCN(Cc1ccccc1)S(=O)(=O)c1ccc(C(=O)Nc2nnc(COC)o2)cc1	-1	5.7*
COc1cccc(Cn2nnc3c(=O)[nH]c(C4CCN(C(=O)c5ccccc5)CC4)nc32)c1	8	0.8*
O=C(O)c1cn(-c2ccc(F)cc2)c2cc(N3CCNCC3)c(F)cc2c1=O	x	-0.9*
Cc1ccc(NC(=O)CCSc2nnc3scc(-c4ccccc4)n23)cc1	3	93
CCCSc1ncc(Cl)c(C(=O)Nc2ccc(S(=O)(=O)N(C)c3ccccc3)cc2)n1	x	105
O=C(c1cn(-c2ccccc2)nc1-c1cccs1)N(CCO)c1ccccc1	-3	99
CCCn1c2ccccc2c2nnc(SCOC(=O)CN3C(=O)c4ccccc4C3=O)nc21	7	88
CCCn1c(C(F)(F)F)nc2ccccc21	5	104
NC1=CC(=O)c2ccccc2C1=O	-5	0.6*
O=C1C(Nc2cccc(O)c2)=C(n2nnc3ccccc32)C(=O)c2ccccc21	15	0.6*
Clc1ccc(/C=N/c2ccccn2)cc1	12	1.3*
CCN(CC)C(=O)c1c(C)oc2ncn(CC(C)C)c(=O)c12	-28	103
CCN(CC)c1nnc(-n2cccc2)s1	7	91
CCOC(=O)/C(C#N)=C/c1ccsc1	-13	95
CC1=NN(c2cccc(SC(F)F)c2)C(=O)C1	7	57
N#C/C(=C\c1ccc(F)cc1)c1c[nH]c2ccccc12	x	42*
Cc1cc(N2CCCC2)nc(-n2nc(C)cc2C)n1	0	7.7*
CC(C)N(Cc1ccccc1)S(=O)(=O)c1ccc(C(=O)Nc2nnc(-c3cccs3)o2)cc1	-7	7.3*
CCc1c(C)sc2c1CCN(Cc1cccc(OC)c1)C2c1ccccc1 (centres undefined)	x	-1.1*
Cc1onc(-c2ccccc2)c1C(=O)NC1C(=O)N2[C@@H]1SC(C)(C)[C@@H]2C(=O)O (some centres undefined)	x	-0.9*
